Screens deposited in PubChem by several laboratories.
LMP1 NFkB inh: reduces LMP1-driven NF-kappaB luciferase signal | LMP1-induced NF-kappaB luciferase reporter cells, luminescence | inhibition, % at 12.5 µM | 0.69% of 350,000 active | AID 504558; in the data active means inhibition above about 41%; inconclusive means no clear call, values can overlap the other calls
TROY NFkB inh: inhibitors of TROY-dependent NF-kB signaling; Q293 LMP1-TROYcd NF-kB luciferase reporter, 4 h; inhibition, % at 10 µM; 0.98% of 360,000 active;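 active means compounds whose plate-normalised and pattern-corrected inhibition of the luciferase reporter signal at the single screening dose is 50% or more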
TWEAK Fn14 block: TWEAK-Fn14 signaling inhibition | TWEAK-stimulated Fn14 reporter cells, luciferase luminescence, 8 h | 2% of 360,000 active | AID 1159606 | inhibition, % at 10 µM; in the data active means inhibition above about 50%
HSF1 inh: HSF1 inhibition | NIH3T3-HGL HSE-luciferase, MG132-induced, luminescence 8 h; stronger effect = lower value | 0.77% of 300,000 active | activity change, negative = inhibition, % at 7.5 µM (by protocol);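 active means more than half of replicate wells show activity change below -50%, luminescence cut by over half; inconclusive means some wells, but at most half, below -50%; inactive means no replicate well below -50%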;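 further: luciferase reports HSF-1 transcriptional activity via heat shock element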
HSF-1 act: increases HSF-1 driven luciferase reporter signal | activation, % at 9 µM | NIH3T3-HGL HSF-1 luciferase reporter, MG132, 8 h; 100% = twice DMSO control signal | 1.7% of 300,000 active;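 active means mean replicate activation of at least 50% with a set share of replicates each reaching 50%; inconclusive means only one of those two conditions met; inactive means mean below 50% and too few replicates reaching it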
LGR2 inh: Drosophila LGR2 receptor signaling inhibition; HEK293 LGR2, CRE-luciferase, bursicon-stimulated, 4 h; inhibition, % at 9.99 µM; 0.35% of 380,000 active; AID 720647;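 active means drop in luminescence signal, shown as inhibition above about 50% in the replicate tests, limit read from the data, passing the limit was not always enough; inconclusive means probably only some replicates passing the limit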;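 further: agonist challenge used bursicon conditioned medium at about half maximal strength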
Large screens that a line does not name were inactive. The list is not random: actives were taken first. Their share in the collection is about 3.6%.

COc1cccc(C#Cc2cnc3c(c2)C(=O)N([C@@H](C)CO)C[C@@H](C)[C@@H](CN(C)C(=O)C2CC2)O3)c1	none (no result: LMP1 NFkB inh, TROY NFkB inh, TWEAK Fn14 block, HSF1 inh, HSF-1 act)
O=C(C[C@@H]1CC[C@H]2[C@@H](COC[C@H](O)CN2C(=O)c2ccccn2)O1)N1CCN(c2ccccc2)CC1	none (no result: LMP1 NFkB inh, TROY NFkB inh, TWEAK Fn14 block, HSF1 inh, HSF-1 act)
CN(Cc1ccccc1F)c1ncnc2sccc12	TWEAK Fn14 block 51.1
Clc1ccccc1OCCn1nnc2ccccc21	TWEAK Fn14 block 95
COc1ccc(N=Cc2[nH]c3ccccc3c2O)cc1	none
C[C@@H]1CN([C@H](C)CO)C(=O)Cc2cc(NS(=O)(=O)c3ccc(Cl)cc3)ccc2O[C@@H]1CN(C)S(=O)(=O)c1cccs1	none (no result: LMP1 NFkB inh, TROY NFkB inh, TWEAK Fn14 block, HSF1 inh, HSF-1 act)
O=C(Nc1ccc2oc(-c3ccccc3)nc2c1)C1CCCO1 (configuration not stated)	HSF-1 act 73
O=C(Nc1ccc(-c2cn3ccsc3n2)cc1)c1ccc(F)c(S(=O)(=O)N2CCOCC2)c1	TWEAK Fn14 block 59 (no result: LGR2 inh)
Cn1ccnc1SCC(=O)N(C1CCCCC1)C1CCCCC1	HSF1 inh -68 (no result: LGR2 inh)
CCOc1ccccc1NC(=O)CCS(=O)(=O)c1cccs1	HSF1 inh -89
Cc1noc(C)c1S(=O)(=O)Nc1ccc2c(c1)C(=O)N([C@@H](C)CO)C[C@@H](C)[C@@H](CN(C)Cc1ccc(Oc3ccccc3)cc1)O2	none (no result: LMP1 NFkB inh, TROY NFkB inh, TWEAK Fn14 block, HSF1 inh, HSF-1 act)
CC(C)CN1CCN(C(=O)COC(=O)c2ccc(S(C)(=O)=O)c([N+](=O)[O-])c2)CC1	TWEAK Fn14 block 80 (no result: LMP1 NFkB inh, HSF1 inh, HSF-1 act)
COc1ccc(CCNC(=O)C2CCCN(Cc3nc(-c4ccccc4C)oc3C)C2)cc1OC (configuration not stated)	HSF-1 act 72 (no result: LGR2 inh)
O=C(C=Cc1ccccn1)c1ccccc1	TWEAK Fn14 block 82, LGR2 inh inconclusive (no result: HSF1 inh, HSF-1 act)
Cc1cc(C)c(NC(=O)CSc2nncn2-c2cccnc2)c(C)c1	HSF1 inh -54.2
Cc1cc(Sc2ccc([N+](=O)[O-])cn2)ccc1Br	none
Cn1cc([N+](=O)[O-])c(C(=O)Nc2ccc(C(=O)N3CCCCC3)cc2)n1	HSF-1 act inconclusive
O=C(COc1ccccc1)Nc1nnc(S(=O)(=O)N2CCCCC2)s1	none
CCOc1ccc(-c2cnc3ccccc3n2)cc1	LMP1 NFkB inh inconclusive, TROY NFkB inh 63, TWEAK Fn14 block 94, HSF1 inh -58, LGR2 inh 90
COc1cccc(-c2nc(CS(=O)(=O)CC(=O)NCCC(C)C)c(C)o2)c1	none
C=CCSc1nnc(CCCCCN2C(=O)c3cccc4cccc(c34)C2=O)o1	LMP1 NFkB inh 59
CN(C)c1ccc2c(c1)[C@@H]1C[C@@H](CC(=O)NCc3ccc4c(c3)OCO4)O[C@H](CO)[C@@H]1O2	none (no result: LMP1 NFkB inh, TROY NFkB inh, TWEAK Fn14 block, HSF1 inh, HSF-1 act)
CC1=CCC2C(=O)N(c3ccc(C)c(Br)c3)C(=O)C2C1 (configuration not stated)	HSF1 inh -76.2
COc1cc(CN2CCCC(N3CCN(c4ccccc4C)CC3)C2)cc(Cl)c1O (configuration not stated)	LMP1 NFkB inh 78
Cc1ccc(-c2cc(-c3ccccc3)nc(Cl)n2)cc1	none
CC(C)c1nnc(NC(=O)CCS(=O)(=O)Cc2ccccc2)s1	none
NC(=O)c1ccc(NC(=O)c2ccc(COc3ccccc3Br)cc2)cc1	none (no result: HSF1 inh, HSF-1 act)
CCCc1cc(=O)n2[nH]c(-c3ccc(Cl)cc3)cc2n1	HSF-1 act 64
COc1cc(C2NC(=O)NC(C)=C2C(=O)OCC2CCCCC2)cc(Cl)c1O (configuration not stated)	none
CO[C@H]1CN(C)C(=O)c2ccc(NS(=O)(=O)c3ccccc3C)cc2OC[C@H](C)N(C)C[C@@H]1C	none (no result: LMP1 NFkB inh, TROY NFkB inh, TWEAK Fn14 block, HSF1 inh, HSF-1 act)
COc1ccc2sc(-c3ccccc3OC)c(-c3ccc(OC)nc3)c2c1	none (no result: HSF1 inh, HSF-1 act)
COc1ccc2c3c(n(C)c2c1)[C@H](CO)N(C(=O)NC(C)C)CC31CCN(CC2CC2)CC1	none (no result: LMP1 NFkB inh, TROY NFkB inh, TWEAK Fn14 block, HSF1 inh, HSF-1 act)
CCOc1cccc(C(=O)NC2=NCCS2)c1	none
C[C@H](CO)N1C[C@H](C)[C@H](CN(C)C(=O)Nc2ccc(F)cc2)Oc2ncc(C#Cc3ccccc3)cc2C1=O	none (no result: LMP1 NFkB inh, TROY NFkB inh, TWEAK Fn14 block, HSF1 inh, HSF-1 act)
O=C(c1ccc(N2CCC3(CC2)OCCO3)c([N+](=O)[O-])c1)N1CCOCC1	none
O=C(Nc1cccn(Cc2c(Cl)cccc2Cl)c1=O)c1ccc(Cl)cc1Cl	TWEAK Fn14 block 64.0 (no result: LGR2 inh)
Cc1ccc(S(=O)(=O)Nc2ccc3c(c2)C(=O)N([C@H](C)CO)C[C@@H](C)[C@@H](CN(C)C(=O)Nc2ccccc2)OCCCC[C@H](C)O3)cc1	none (no result: LMP1 NFkB inh, TROY NFkB inh, TWEAK Fn14 block, HSF1 inh, HSF-1 act)
CCC(=O)Nc1cc2nn(-c3ccc(C)cc3)nc2cc1C	LMP1 NFkB inh 63, TROY NFkB inh 90, TWEAK Fn14 block 93, HSF1 inh -62
COc1cc(OC)c(OC)cc1CNCCNC(=O)c1ccco1	TWEAK Fn14 block 96
CN1CCN(C(=O)C[C@@H]2CC[C@@H]3[C@H](COC[C@@H](O)CN3Cc3ccc4c(c3)OCO4)O2)CC1	none (no result: LMP1 NFkB inh, TROY NFkB inh, TWEAK Fn14 block, HSF1 inh, HSF-1 act)
COC(=O)c1cc(Cl)c(NC(=O)c2cc3ccccc3o2)cc1OC	TWEAK Fn14 block 54 (no result: TROY NFkB inh, LGR2 inh)
O=[N+]([O-])c1ccc(CSc2nc3ccccc3[nH]2)cc1	HSF-1 act 121
C[C@@H]1CCCCO[C@@H](CN(C)C(=O)Nc2ccc(F)cc2)[C@@H](C)CN([C@@H](C)CO)C(=O)c2cc(NC(=O)NC3CCCCC3)ccc2O1	none (no result: LMP1 NFkB inh, TROY NFkB inh, TWEAK Fn14 block, HSF1 inh, HSF-1 act)
CCN=C1S/C(=C\c2cc(OCC)c(O)cc2Br)C(=O)N1CC	LMP1 NFkB inh 53.6
O=C(Cn1nnc2ccccc21)NNC(=S)NC1CCCCC1	HSF1 inh -65
O=C(NCC(c1ccco1)N1CCCC1)c1ccccc1F (configuration not stated)	TROY NFkB inh 57, TWEAK Fn14 block 53
Cc1[nH]c(C)c(C(=O)/C=C/c2ccc([N+](=O)[O-])cc2)c1C	TWEAK Fn14 block 60, HSF-1 act 70 (no result: LGR2 inh)
O=C(C[C@@H]1CC[C@H]2[C@@H](COC[C@@H](O)CN2C(=O)c2cnccn2)O1)NCc1ccc(F)cc1	none (no result: LMP1 NFkB inh, TROY NFkB inh, TWEAK Fn14 block, HSF1 inh, HSF-1 act)
O=S(=O)(NCc1ccccc1)c1ccc(Cl)cc1	none (no result: LGR2 inh)
O=[N+]([O-])c1ccc(-c2nc3ccc([N+](=O)[O-])cc3[nH]2)cc1	HSF-1 act 55 (no result: LGR2 inh)
Cc1ccc(-c2onc(C)c2C)cc1S(=O)(=O)N1CCOc2ccccc21	TWEAK Fn14 block 64
CC(C)[C@H](Nc1nc(-c2ccccc2)nc2c1oc1ccccc12)C(=O)O	HSF1 inh -55 (no result: LGR2 inh)
Cc1nn(C)c(C(=O)Nc2ccc(S(=O)(=O)NC34CC5CC(CC(C5)C3)C4)cc2)c1Br	TROY NFkB inh 51 (no result: LGR2 inh)
Cc1csc(NC(=O)Nc2cccc(Cl)c2)n1	HSF-1 act 55.4 (no result: LGR2 inh)
COCC#Cc1cnc2c(c1)C(=O)N([C@@H](C)CO)C[C@H](C)[C@@H](CN(C)Cc1ccc3c(c1)OCO3)O2	none (no result: LMP1 NFkB inh, TROY NFkB inh, TWEAK Fn14 block, HSF1 inh, HSF-1 act)
Cc1ccc(NC(=O)COC(=O)C2C3CC4OC(=O)C2C4C3)cc1 (configuration not stated)	none
O=C(N/N=C1\CCc2ccccc21)c1ccc(O)cc1	TWEAK Fn14 block 50.5
Cc1ccc(S(=O)(=O)N[C@H]2CC[C@H](CC(=O)NCCCN(C)C)O[C@@H]2CO)cc1	none (no result: LMP1 NFkB inh, TROY NFkB inh, TWEAK Fn14 block, HSF1 inh, HSF-1 act)
Cc1csc(NC(=O)c2cc(C)nc3ccccc23)n1	none
Cc1nn(Cc2ccccc2Cl)c2sc(C(=O)Nc3nccs3)cc12	none
CCOC(=O)c1ccc(NC(=O)NCCc2cnc[nH]2)cc1	TWEAK Fn14 block 60
O=C(c1cc(-c2ccc3c(c2)OCO3)on1)N1CCOCC1	LMP1 NFkB inh 61.6, TWEAK Fn14 block 77.2 (no result: LGR2 inh)
